{"source": "the supplement of paper PMC12819154", "about": "“High-throughput peptide-centric local stability assay extends protein–ligand identification to membrane proteins, tissues and bacteria” (Nature Structural & Molecular Biology, 2025)"}
{"compound": "CN[C@@H]1C[C@H]2O[C@@](C)([C@@H]1OC)n1c3ccccc3c3c4c(c5c6ccccc6n2c5c31)C(=O)NC4 [staurosporine]", "test": "log2 fold change of tryptic peptide abundance, ligand vs vehicle (limited proteolysis) (log2 ratio); higher = more trypsin-susceptible (destabilized)", "settings": "ligand concentration: 20 uM; sample: mouse liver crude lysate; replicate design: treated separately"}
{"target": "UniProt Q61083 (peptide sequence: LLGQGAFGR, peptide start residue: 361)", "log2 fold change": -1.9}
{"target": "UniProt P70268 (peptide sequence: EGMGYGDR, peptide start residue: 805)", "sequence (P70268 whole entry)": "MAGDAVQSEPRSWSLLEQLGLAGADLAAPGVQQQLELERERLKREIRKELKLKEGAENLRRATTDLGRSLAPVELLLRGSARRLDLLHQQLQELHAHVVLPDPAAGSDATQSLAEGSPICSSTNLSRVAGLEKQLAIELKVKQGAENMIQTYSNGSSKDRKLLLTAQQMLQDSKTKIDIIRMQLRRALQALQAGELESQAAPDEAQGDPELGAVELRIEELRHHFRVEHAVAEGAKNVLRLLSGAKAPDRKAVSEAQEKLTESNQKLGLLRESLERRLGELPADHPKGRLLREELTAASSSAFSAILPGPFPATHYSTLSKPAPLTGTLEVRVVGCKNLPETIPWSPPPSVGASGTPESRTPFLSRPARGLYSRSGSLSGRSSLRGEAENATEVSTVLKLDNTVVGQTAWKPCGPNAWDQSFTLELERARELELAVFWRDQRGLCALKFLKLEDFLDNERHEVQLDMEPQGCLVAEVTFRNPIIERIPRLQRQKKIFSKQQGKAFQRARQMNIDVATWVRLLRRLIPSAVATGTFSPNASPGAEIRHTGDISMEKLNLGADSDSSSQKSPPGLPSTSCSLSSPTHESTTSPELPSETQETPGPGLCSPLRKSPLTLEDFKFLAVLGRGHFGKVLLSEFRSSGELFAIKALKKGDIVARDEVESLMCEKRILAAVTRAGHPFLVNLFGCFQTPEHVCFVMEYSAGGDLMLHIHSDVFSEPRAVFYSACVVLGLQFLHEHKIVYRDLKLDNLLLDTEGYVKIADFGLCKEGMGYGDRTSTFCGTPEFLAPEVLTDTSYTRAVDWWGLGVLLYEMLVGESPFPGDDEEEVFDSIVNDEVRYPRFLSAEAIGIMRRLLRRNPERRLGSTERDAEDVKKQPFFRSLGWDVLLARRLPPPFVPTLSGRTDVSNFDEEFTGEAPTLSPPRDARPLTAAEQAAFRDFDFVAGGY", "log2 fold change": -3.03}
{"target": "UniProt P11798 (peptide sequence: DLKPENLLLASK, peptide start residue: 136)", "log2 fold change": -3.02}
{"target": "UniProt Q91WL5 (peptide sequence: GLLMLDGQTWFQHR, peptide start residue: 128)", "log2 fold change": 0.409}
{"target": "UniProt P55096 (peptide sequence: EKQTIHSVFRK, peptide start residue: 288)", "sequence (P55096 whole entry)": "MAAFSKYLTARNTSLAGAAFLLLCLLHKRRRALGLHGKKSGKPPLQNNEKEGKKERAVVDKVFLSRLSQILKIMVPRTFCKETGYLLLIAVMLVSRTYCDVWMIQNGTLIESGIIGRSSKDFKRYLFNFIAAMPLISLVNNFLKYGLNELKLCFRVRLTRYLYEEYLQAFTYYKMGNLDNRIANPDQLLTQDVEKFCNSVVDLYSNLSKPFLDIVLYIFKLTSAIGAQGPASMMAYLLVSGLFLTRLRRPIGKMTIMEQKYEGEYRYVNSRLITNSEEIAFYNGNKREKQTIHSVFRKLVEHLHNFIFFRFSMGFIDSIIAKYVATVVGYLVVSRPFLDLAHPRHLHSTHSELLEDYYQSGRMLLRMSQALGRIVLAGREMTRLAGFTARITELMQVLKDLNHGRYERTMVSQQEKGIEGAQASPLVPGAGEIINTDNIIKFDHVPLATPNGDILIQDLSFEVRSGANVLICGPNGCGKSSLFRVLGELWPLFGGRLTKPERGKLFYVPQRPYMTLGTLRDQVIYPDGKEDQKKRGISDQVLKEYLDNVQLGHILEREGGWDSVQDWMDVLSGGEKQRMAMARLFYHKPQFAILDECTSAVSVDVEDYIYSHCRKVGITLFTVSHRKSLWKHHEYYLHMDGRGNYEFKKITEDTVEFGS", "log2 fold change": 0.493}
{"target": "UniProt A2A8Z1 (peptide sequence: VVLPTFILERR, peptide start residue: 391)", "log2 fold change": 0.538}
{"target": "UniProt O08648 (peptide sequence: IFEGIKHPNLVR, peptide start residue: 1382)", "log2 fold change": -0.814}
{"target": "UniProt Q8BX94 (peptide sequence: TALPAPMFTR, peptide start residue: 62)", "log2 fold change": 0.84}
{"target": "UniProt Q7TSE6 (peptide sequence: LSDFGLCTGLKK, peptide start residue: 228)", "sequence (Q7TSE6 whole entry)": "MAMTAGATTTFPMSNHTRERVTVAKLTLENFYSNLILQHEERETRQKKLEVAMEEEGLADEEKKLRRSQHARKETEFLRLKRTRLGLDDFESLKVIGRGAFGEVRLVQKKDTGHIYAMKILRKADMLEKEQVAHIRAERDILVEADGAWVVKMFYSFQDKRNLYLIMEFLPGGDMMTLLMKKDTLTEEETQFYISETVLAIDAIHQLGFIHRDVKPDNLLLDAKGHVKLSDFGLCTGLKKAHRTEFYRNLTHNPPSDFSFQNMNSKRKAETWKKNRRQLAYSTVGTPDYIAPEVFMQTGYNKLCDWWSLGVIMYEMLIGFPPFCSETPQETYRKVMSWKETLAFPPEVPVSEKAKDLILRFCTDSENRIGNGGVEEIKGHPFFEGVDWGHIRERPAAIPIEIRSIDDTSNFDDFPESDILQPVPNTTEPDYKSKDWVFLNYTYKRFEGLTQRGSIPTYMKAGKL", "log2 fold change": -2.66}
{"target": "UniProt Q9Z2W1 (peptide sequence: GSFGEVYK, peptide start residue: 29)", "log2 fold change": -2.09}
{"target": "UniProt Q80UW5 (peptide sequence: GAFGEVAVVR, peptide start residue: 80)", "log2 fold change": -1.9}
{"target": "UniProt Q8N9S3 (peptide sequence: SPAVLEAER, peptide start residue: 231)", "sequence (Q8N9S3 whole entry)": "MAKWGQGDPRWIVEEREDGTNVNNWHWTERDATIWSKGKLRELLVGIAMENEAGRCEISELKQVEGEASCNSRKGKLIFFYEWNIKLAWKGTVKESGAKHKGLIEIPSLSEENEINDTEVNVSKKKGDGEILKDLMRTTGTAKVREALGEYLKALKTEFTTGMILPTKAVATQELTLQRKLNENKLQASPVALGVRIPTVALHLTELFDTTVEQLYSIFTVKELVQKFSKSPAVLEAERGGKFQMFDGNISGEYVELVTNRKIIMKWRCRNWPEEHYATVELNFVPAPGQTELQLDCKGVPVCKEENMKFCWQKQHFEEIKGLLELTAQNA", "log2 fold change": 0.295}
{"target": "UniProt O70291 (peptide sequence: DLKPENILLDDHGHIR, peptide start residue: 311)", "log2 fold change": -1.62}
{"target": "UniProt P14246 (peptide sequence: HVLGVPLDDR, peptide start residue: 44)", "log2 fold change": 0.702}
{"target": "UniProt Q64464 (peptide sequence: ALLSPTFTSGR, peptide start residue: 131)", "log2 fold change": -0.724}
{"target": "UniProt Q9WU19 (peptide sequence: LAMALSGCQNVK, peptide start residue: 342)", "log2 fold change": 0.411}
{"target": "UniProt Q3UU96 (peptide sequence: LHREDFEILK, peptide start residue: 72)", "log2 fold change": -1.65}
{"target": "UniProt Q3UTQ8 (peptide sequence: DIKPENLLISHNDVLK, peptide start residue: 135)", "log2 fold change": -1.56}
{"target": "UniProt Q9DC61 (peptide sequence: QVLATHSR, peptide start residue: 451)", "log2 fold change": -1.12}
{"target": "UniProt O35469 (peptide sequence: QTILDVNLK, peptide start residue: 95)", "log2 fold change": -0.227}
{"target": "UniProt Q9EQC1 (peptide sequence: DFYYQGLR, peptide start residue: 204)", "log2 fold change": -0.862}
{"target": "UniProt P97864 (peptide sequence: LFFIQACR, peptide start residue: 180)", "sequence (P97864 whole entry)": "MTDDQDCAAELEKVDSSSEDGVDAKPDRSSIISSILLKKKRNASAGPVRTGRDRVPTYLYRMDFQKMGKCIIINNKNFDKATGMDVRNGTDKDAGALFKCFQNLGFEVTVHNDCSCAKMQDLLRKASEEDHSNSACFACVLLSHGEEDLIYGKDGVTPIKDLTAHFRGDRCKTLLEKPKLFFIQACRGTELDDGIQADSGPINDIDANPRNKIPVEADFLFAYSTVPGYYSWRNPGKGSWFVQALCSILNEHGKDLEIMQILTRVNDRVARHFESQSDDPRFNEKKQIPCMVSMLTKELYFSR", "log2 fold change": -0.485}
{"target": "UniProt Q61694 (peptide sequence: EIILNAHEEEHR, peptide start residue: 136)", "log2 fold change": -0.448}
{"target": "UniProt Q8CAQ8 (peptide sequence: ATEKQHIELALEK, peptide start residue: 423)", "log2 fold change": -1.29}
{"target": "UniProt Q9JI11 (peptide sequence: ATATQLLQHPFVK, peptide start residue: 270)", "sequence (Q9JI11 whole entry)": "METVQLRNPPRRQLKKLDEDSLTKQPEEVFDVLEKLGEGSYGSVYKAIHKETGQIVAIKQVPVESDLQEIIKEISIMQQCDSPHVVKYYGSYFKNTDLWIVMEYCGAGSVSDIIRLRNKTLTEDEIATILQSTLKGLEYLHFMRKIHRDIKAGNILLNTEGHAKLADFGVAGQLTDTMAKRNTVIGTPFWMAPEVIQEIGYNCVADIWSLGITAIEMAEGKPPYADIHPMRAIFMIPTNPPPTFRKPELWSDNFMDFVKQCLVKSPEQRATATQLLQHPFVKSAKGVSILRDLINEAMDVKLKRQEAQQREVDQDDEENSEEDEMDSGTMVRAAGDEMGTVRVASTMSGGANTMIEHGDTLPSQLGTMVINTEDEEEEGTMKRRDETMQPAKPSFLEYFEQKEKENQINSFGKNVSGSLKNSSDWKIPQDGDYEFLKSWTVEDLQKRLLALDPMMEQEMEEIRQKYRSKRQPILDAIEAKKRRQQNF", "log2 fold change": -3.07}
{"target": "UniProt Q9CZW4 (peptide sequence: ALDFGNGLQMLGQKPK, peptide start residue: 144)", "log2 fold change": 0.538}
{"target": "UniProt Q9JI10 (peptide sequence: AGNILLNTEGHAK, peptide start residue: 149)", "sequence (Q9JI10 whole entry)": "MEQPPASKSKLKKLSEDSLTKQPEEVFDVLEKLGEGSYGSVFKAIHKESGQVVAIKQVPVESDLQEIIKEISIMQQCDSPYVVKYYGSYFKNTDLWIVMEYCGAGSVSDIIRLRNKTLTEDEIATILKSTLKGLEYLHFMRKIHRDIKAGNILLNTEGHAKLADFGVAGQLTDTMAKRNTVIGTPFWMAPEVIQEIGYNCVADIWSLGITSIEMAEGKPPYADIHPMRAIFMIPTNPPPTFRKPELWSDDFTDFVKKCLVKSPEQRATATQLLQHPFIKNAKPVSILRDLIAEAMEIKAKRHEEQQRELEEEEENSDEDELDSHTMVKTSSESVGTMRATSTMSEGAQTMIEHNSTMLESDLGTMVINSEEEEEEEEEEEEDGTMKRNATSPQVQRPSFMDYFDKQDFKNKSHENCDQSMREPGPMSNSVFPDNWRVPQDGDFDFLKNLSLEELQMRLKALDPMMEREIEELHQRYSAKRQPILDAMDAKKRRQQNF", "log2 fold change": -3.04}
{"target": "UniProt O55137 (peptide sequence: GLAPEQPVTLR, peptide start residue: 25)", "log2 fold change": -0.292}
{"target": "UniProt Q62073 (peptide sequence: VNHPNIVK, peptide start residue: 84)", "log2 fold change": -1.73}
{"target": "UniProt O89023 (peptide sequence: VNTEFMK, peptide start residue: 339)", "log2 fold change": -0.234}
{"target": "UniProt P11440 (peptide sequence: IGEGTYGVVYK, peptide start residue: 10)", "sequence (P11440 whole entry, looked up)": "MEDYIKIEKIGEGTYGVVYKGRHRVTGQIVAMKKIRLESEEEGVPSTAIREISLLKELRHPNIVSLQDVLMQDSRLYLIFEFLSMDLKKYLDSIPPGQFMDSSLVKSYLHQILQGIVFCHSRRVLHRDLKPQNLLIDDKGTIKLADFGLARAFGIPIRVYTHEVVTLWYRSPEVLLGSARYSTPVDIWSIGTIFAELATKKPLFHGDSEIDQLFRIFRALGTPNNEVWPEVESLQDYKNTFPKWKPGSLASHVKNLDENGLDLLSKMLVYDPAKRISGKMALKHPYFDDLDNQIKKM", "log2 fold change": -2.03}
{"target": "UniProt Q3TLP5 (peptide sequence: GLLPGAGGTQR, peptide start residue: 170)", "sequence (Q3TLP5 whole entry)": "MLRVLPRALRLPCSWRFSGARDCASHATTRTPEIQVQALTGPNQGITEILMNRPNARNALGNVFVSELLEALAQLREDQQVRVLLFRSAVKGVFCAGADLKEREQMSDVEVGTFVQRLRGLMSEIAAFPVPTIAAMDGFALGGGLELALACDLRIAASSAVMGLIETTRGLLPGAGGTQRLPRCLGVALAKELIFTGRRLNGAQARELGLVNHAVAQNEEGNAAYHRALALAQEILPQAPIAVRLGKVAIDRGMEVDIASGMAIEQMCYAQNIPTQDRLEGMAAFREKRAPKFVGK", "log2 fold change": 0.658}
{"target": "UniProt Q9DBM2 (peptide sequence: VGIPVVAVESDPKQLDTAKK, peptide start residue: 317)", "log2 fold change": 0.344}
{"target": "UniProt O89079 (peptide sequence: KYGVVLDEIKPSSAPELQAVR, peptide start residue: 65)", "log2 fold change": -0.856}
{"target": "UniProt Q8BRK8 (peptide sequence: DLKPENVLLDAQMNAK, peptide start residue: 139)", "sequence (Q8BRK8 whole entry)": "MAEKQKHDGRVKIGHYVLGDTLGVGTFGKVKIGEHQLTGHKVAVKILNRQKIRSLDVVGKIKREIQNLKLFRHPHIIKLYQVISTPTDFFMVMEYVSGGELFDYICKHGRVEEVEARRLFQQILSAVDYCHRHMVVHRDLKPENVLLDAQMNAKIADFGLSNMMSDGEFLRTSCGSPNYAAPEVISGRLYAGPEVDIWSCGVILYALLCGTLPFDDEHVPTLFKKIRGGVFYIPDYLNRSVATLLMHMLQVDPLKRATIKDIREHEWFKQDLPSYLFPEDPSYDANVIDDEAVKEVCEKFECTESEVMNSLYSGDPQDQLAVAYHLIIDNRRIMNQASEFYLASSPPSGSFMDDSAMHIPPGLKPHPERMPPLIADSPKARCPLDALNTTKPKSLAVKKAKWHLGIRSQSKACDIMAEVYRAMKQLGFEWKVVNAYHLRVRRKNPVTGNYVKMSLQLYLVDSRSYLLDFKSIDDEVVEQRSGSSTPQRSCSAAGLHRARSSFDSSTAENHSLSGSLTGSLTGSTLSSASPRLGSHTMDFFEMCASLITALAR", "log2 fold change": -3.83}
{"target": "UniProt Q61831 (peptide sequence: DLKPSNIVVK, peptide start residue: 151)", "log2 fold change": -1.06}
{"target": "UniProt P19157 (peptide sequence: AFLSSPEHVNRPINGNGK, peptide start residue: 192)", "log2 fold change": -0.521}
